Assay outcomes as filed in PubChem.
Only a selection was taken, and hits are over-represented in it overall.
KDM5B inhibitor: Primary screen for KDM5B Histone Demethylases FDH-coupled qHTS; Lysine-specific demethylase 5B (Homo sapiens), Q9UGL1; KDM5B demethylase, FDH-coupled NADH fluorescence (FDH is formaldehyde dehydrogenase); Potency, µM (top dose mostly 57.7 µM), actives largely listed as inhibitors; actives 2.6% (n = 220,000); AID 1347165, 2019; active means well fitted inhibition curve with a large enough effect; further: 0% is about no effect; nearly all actives have a fitted effect of over 70% in size
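Inhibition is measured as reduced NADH fluorescence generation from FDH coupling to formaldehyde release. Truncated KDM5BΔAP at 200 nM final acts on H3K4me3 peptide (12.5 µM in substrate mix) in pH 7.5 HEPES buffer with Tween-20, 30 min, room temperature.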
The depositor's hits bear a star; i = inactive. Potency means the concentration at half of the fitted maximal effect.

SMILES	KDM5B inhibitor
O=C(O)c1cccc(CSc2ccc(Cl)cc2Cl)c1	i
Cc1noc(C)c1[S+](=O)([O-])N1CCC2(CC1)CC(=O)c1ccccc1O2	20µM*
COc1cc(OC)cc(C(=O)Oc2ccccc2Cl)c1	i
Cc1nc(-c2cc3ccc(OCC(=O)NC4CC4)cc3oc2=O)cs1	i
Fc1ccc(CCNc2cc(Cl)nc3ccnn23)cc1	i
CCCc1cc(C(=O)N2CCC3(CC2)CN(C(C)CCC)C(=O)O3)n[nH]1 (configuration not stated)	28µM*
CC(C)CC(=O)C(C#N)C(=O)NCc1ccccc1 (configuration not stated)	i
Cc1ccc(N2Cc3c(NCCc4ccc(F)cc4)ncnc3N(C)CC2=O)cc1	i
Cc1nc(SCC(=O)Nc2ccc(C#N)cc2)n(CC(C)C)c1C	i
Cc1ccc(OCCC2CCN(C(=O)Cc3ccsc3)C2)cc1 (configuration not stated)	i
Nc1ncncc1-c1noc([C@@H]2CCCN2Cc2cnc3ccccc3c2)n1	i
CN(C)C[C@@H]1CN(c2ccccn2)C[C@H]1NC(=O)CC1=CCCCC1	32µM*
COc1cc(Nc2ccc3nnc(-c4ccc(C)cn4)n3n2)cc(OC)c1OC	i
Cc1ccc(OCC(=O)NCc2ccc(-c3nc4ncccc4o3)cc2)cc1	i
CC(C)(C)c1ccnc(N[C@H]2CO[C@H]3[C@@H]2OC[C@@H]3NC(=O)NCc2ccccc2)n1	i
CCOC(=O)CNC(=O)c1cc(-c2ccccc2)nc2ccccc12	i
Cc1[nH]c2ccccc2c1C(=O)COC(=O)CCC(C)C	i
CCCCCCCc1c(C(=O)O)c2ccccc2c2ccccc12	i
Cn1c(=O)c(-c2noc(C(=O)NCc3ccco3)n2)nn(-c2ccccc2)c1=O	i
Cc1ccc(NC(=O)N2Cc3[nH]cnc3C[C@H]2c2nc(-c3ccc4ccccc4c3)no2)cc1	22µM*
O=C(c1ccccc1Cl)N1CCc2c(nc3cc(-c4ccccc4)[nH]n3c2=O)C1	35µM*
Cc1oc(-c2ccccc2)nc1CSc1nc2ncccc2[nH]1	i
CCNc1c(NC(=O)Nc2cccc(C)c2)c(=O)oc2ccccc12	i
CCCCOc1ccc(/C=C/C(=O)c2ccc(O)c(OC)c2)cc1OCC	i
COc1ccc(C(=O)NCc2nnc3ccc(-c4ccc(C)cc4)nn23)c(C)c1	28µM*
SMILES	KDM5B inhibitor
COc1ccc(NC(=O)Cn2nc(-c3ccc(C)cc3)c3ccccc3c2=O)cc1	i
COc1cc(C2CC(=O)Nc3c(-c4ccccc4)nsc32)cc(OC)c1OC (configuration not stated)	i
CCc1nc(CN(CC)Cc2cccs2)cs1	i
O=C(c1ccc2c(c1)OCO2)N1CCC(N2CCNC2=O)CC1	i
CNC(NC(=O)c1ccc(Cl)cc1)C(Cl)(Cl)Cl (configuration not stated)	i
CCCN(C)C(=O)CCc1ccnc(N2CCOCC2)c1	25µM*
COCCNc1ncccc1-c1noc([C@@H]2CCCN2Cc2ccccn2)n1	32µM*
O=C(c1cn(C2CCCCC2)nn1)N1CCSCC1	i
Cc1cccc(CN2CCCC3(CCN(C(=O)Cc4cccnc4)C3)C2=O)c1 (configuration not stated)	i
O=S(=O)(O)NCC(O)CCl (configuration not stated)	i
O=C(NCc1ccc(F)cc1)c1cc(C2CC2)nc2onc(C3CCCN3)c12 (configuration not stated)	i
CC(=O)Nc1ccc(NC(=O)C2(C)CC2(Cl)Cl)cc1Cl (configuration not stated)	i
C=CCNC(=O)NC(=O)CN1CCC(Cc2ccccc2)CC1	i
COCc1cn2c(=O)n(C)cc(-c3cccc(F)c3)c2n1	i
COc1ccc(-c2nc(C(=O)N3CCCCCC3)nn2-c2ccccc2Cl)cc1	i
COc1ccc2cnn(CC(=O)Nc3cccc(Cl)c3Cl)c(=O)c2c1OC	i
Cc1ccccc1Cc1c(C)nc2c(C(=O)N3CCC(Cc4nncn4CC4CC4)CC3)cnn2c1C	25µM*
CCCC(=O)N1CCCC(c2noc(COc3ccccc3)n2)C1 (configuration not stated)	i
Cn1nc(CC(=O)NCc2ccccc2CN2CCOCC2)c2ccccc2c1=O	i
CC(C)COc1ccc(/C=C(/C#N)c2nc3ccccc3[nH]2)cc1	i
COCCOc1ncccc1-c1noc([C@@H]2CCCN2Cc2ccc(S(C)(=O)=O)cc2)n1	i
CC(C)Cc1nc2nccc(-c3ccco3)n2n1	25µM*
CNc1nc2c(c(C(=O)N3CCCC3)n1)CN(C(=O)Cn1nccc1C)CC2	22µM*
